Records with an inconclusive call do not appear. A call without a number means that no potency is given here. Calls of active or inactive are those of the source. Unless noted, calls follow the shape of the dose curve; as a rule, active = well fitted curve in the direction sought with a large enough effect; inconclusive = small, poorly fitted or top-dose-only effect, or another doubt; inactive = no such curve, though single readings can be large; an effect the other way counts as inactive or inconclusive.
What was measured:
[1] = S16 Schwann cell PMP22 intronic element beta-lactamase assay (AID 624044; calls by dose curve; also: nearly all actives have a fitted effect of over 15% in size)
Procedure, shortened: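 Rat S16 Schwann cells with beta-Lac driven by a PMP22 intronic element, compound-treated 24 h at 37 °C. LiveBLAzer FRET B/G read: 460 nm normalized to potassium clavulanate vs DMSO; 535 nm FRET as viability; concentration-effect curves classified.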

CP215 = experiment: qHTS profiling for inhibitors of Plasmodium falciparum proliferation (AID 504749); also: nearly all actives have a fitted effect of over 60% in size; conditions: P. falciparum in erythrocytes, SYBR Green DNA, 72 h; series mostly up to 28.7 µM
Procedure, shortened: (§1)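 Parasite proliferation within erythrocytes, 72 h exposure. Endpoint: SYBR Green I fluorescence after overnight lysis at room temperature. Controls: 0.29 uM artemisinin, DMSO.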

[2] = biological target: Estrogen receptor (Homo sapiens) (UniProt P03372); experiment: qHTS assay for small molecule agonists of estrogen receptor alpha signaling (AID 588514; calls by dose curve; also: nearly all actives have a fitted effect of over 70% in size)
Procedure, shortened: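 Cells were plated at 5000/well, incubated 4 hrs at 37 C, dosed with compound titration series, incubated 18 hrs at 37 C, loaded with CCF4 dye for 2 hrs at RT, then fluorescence was read.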

[3] = biological target: Androgen receptor (Homo sapiens) (UniProt P10275); experiment: qHTS assay for small molecule antagonists of androgen receptor signaling (AID 588516; active = well fitted curve in the direction sought with a large enough effect in the signal ratio, with a control signal flat, not every such curve was filed as active; the % refers to the signal ratio)
Procedure, shortened: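 Antagonist mode: inhibition of R1881-stimulated (10 nM final) bla reporter in GeneBLAzer AR HEK 293 cells, 16 h at 37C, compounds titrated. IC50 and efficacy from Hill-equation fits of 405/460–530 nm FRET ratios.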

[4] = biological target: Bile acid receptor (Homo sapiens) (UniProt Q96RI1); experiment: qHTS assay for small molecule antagonists of farnesoid X receptor signaling (AID 588526; calls by dose curve)
Procedure, shortened: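 Concentration-response titrations were fitted to the Hill equation for half-maximal inhibition and maximal response, with data normalised to 50 uM chenodeoxycholic acid and DMSO control wells. Cells: FXR-UAS-bla HEK293T, dialyzed FBS.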

[5] = biological target: Retinoic acid receptor RXR-alpha (Homo sapiens) (UniProt P19793); experiment: qHTS assay for small molecule antagonists of retinoid X receptor alpha signaling (AID 588546; active = well fitted inhibition curve with a large enough effect in the signal ratio, with a control signal flat, not every such curve was filed as active; the % refers to the signal ratio;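 also: cells stimulated with 9-cis-retinoic acid as agonist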); conditions: HEK293T RXRa-UAS-bla, beta-lactamase ratio, antagonist mode
Procedure, shortened: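 Beta-lactamase reporter inhibition, read as CCF4 fluorescence ratio (ex 405, em 460/530 nm) after 2 h at RT. HEK293T UAS-bla cells, 2500/well, were stimulated with 9-cis-RA at 500 or 100 nM final alongside test compound for 18 h at 37 C.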

[6] = Cytotoxicity counterscreen for NFkB agonists and antagonists (AID 624476);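 also: cells exposed to compound for 48 hours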
[7] = qHTS Assay for Identification of Small Molecule Agonists for NFkB Signaling Pathway. (AID 624478);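 also: compounds tested together with TNF alpha at its EC50 of 10 pM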
Procedure, shortened: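 ME-180 cervical carcinoma, stable NFkB-RE beta-lactamase reporter; 1000 cells/well, overnight attachment; cpd + TNF alpha 10 pM final, 5 h 37 C; LiveBLAzer 2 h RT; FRET 460/530 nm, ex 405 nm.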

[8] = qHTS Assay for Identification of Small Molecule Antagonists for NFkB Signaling Pathway. (AID 624479; calls by dose curve;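 also: pathway stimulated with TNF alpha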)
CP211 = experiment: qHTS profiling for inhibitors of Plasmodium falciparum proliferation (AID 504749); also: nearly all actives have a fitted effect of over 60% in size; conditions: P. falciparum in erythrocytes, SYBR Green DNA, 72 h; series mostly up to 28.7 µM
Procedure, shortened: as §1

CP268 = experiment: as above; conditions: P. falciparum in erythrocytes, SYBR Green DNA, 72 h; series mostly up to 28.7 µM
Procedure, shortened: as §1

CP291 = experiment: as above; conditions: P. falciparum in erythrocytes, SYBR Green DNA, 72 h; series mostly up to 28.7 µM
Procedure, shortened: as §1

CP305 = experiment: as above; conditions: P. falciparum in erythrocytes, SYBR Green DNA, 72 h; series mostly up to 28.7 µM
Procedure, shortened: as §1

CP325 = experiment: as above; conditions: P. falciparum in erythrocytes, SYBR Green DNA, 72 h; series mostly up to 28.7 µM
Procedure, shortened: as §1

DIV14 = experiment: as above; conditions: P. falciparum in erythrocytes, SYBR Green DNA, 72 h; series mostly up to 28.7 µM
Procedure, shortened: as §1

P93_24 = experiment: as above; conditions: P. falciparum in erythrocytes, SYBR Green DNA, 72 h; series mostly up to 28.7 µM
Procedure, shortened: as §1

[9] = qHTS profiling of the MIPE4 collection as inhibitors of Plasmodium falciparum (3D7) proliferation (AID 743344; call rule not given here); conditions: P. falciparum 3D7 in erythrocytes, SYBR Green DNA fluorescence, 72 h; at 28.5 µM (top of the series)
Procedure, shortened: (§2)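 Erythrocytes infected with P. falciparum (0.3% parasitemia, 2.5% hematocrit) incubated with compounds 72 h at 37 C, 5% CO2. Lysis with saponin/Triton buffer containing SYBR Green I, overnight at room temperature in the dark; DNA fluorescence (485/535 nm) normalised to 0.29 uM artemisinin and DMSO.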

[10] = qHTS profiling of the MIPE4 collection as inhibitors of Plasmodium falciparum (DD2) proliferation (AID 743345; call rule not given here); conditions: P. falciparum Dd2 in erythrocytes, SYBR Green DNA, 72 h; at 28.5 µM (top of the series)
Procedure, shortened: as §2

[11] = qHTS profiling of the MIPE4 collection as inhibitors of Plasmodium falciparum (DD2) proliferation (Rep 2) (AID 743346; call rule not given here); conditions: P. falciparum Dd2 in erythrocytes, SYBR Green DNA, 72 h; at 28.5 µM (top of the series)
Procedure, shortened: as §2

[12] = qHTS profiling of the MIPE4 collection as inhibitors of Plasmodium falciparum (HB3) proliferation (AID 743347; call rule not given here); conditions: P. falciparum HB3 in erythrocytes, SYBR Green DNA, 72 h; at 28.5 µM (top of the series)
Procedure, shortened: as §2

Sequence of Bile acid receptor (Homo sapiens) (Q96RI1 whole entry, looked up): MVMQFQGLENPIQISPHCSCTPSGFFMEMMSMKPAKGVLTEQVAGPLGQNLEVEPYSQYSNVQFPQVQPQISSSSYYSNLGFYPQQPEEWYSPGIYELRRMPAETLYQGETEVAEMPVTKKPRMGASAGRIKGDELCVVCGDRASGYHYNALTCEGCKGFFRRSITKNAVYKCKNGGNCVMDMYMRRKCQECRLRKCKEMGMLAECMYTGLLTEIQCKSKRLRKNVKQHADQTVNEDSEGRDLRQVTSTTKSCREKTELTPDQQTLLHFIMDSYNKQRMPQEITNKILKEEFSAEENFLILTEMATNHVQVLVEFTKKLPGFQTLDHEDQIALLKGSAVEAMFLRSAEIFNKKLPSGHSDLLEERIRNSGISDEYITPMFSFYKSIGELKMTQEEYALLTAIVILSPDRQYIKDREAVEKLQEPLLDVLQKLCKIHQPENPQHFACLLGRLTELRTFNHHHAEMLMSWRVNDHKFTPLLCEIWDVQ
Sequence of Retinoic acid receptor RXR-alpha (Homo sapiens) (P19793 whole entry, looked up): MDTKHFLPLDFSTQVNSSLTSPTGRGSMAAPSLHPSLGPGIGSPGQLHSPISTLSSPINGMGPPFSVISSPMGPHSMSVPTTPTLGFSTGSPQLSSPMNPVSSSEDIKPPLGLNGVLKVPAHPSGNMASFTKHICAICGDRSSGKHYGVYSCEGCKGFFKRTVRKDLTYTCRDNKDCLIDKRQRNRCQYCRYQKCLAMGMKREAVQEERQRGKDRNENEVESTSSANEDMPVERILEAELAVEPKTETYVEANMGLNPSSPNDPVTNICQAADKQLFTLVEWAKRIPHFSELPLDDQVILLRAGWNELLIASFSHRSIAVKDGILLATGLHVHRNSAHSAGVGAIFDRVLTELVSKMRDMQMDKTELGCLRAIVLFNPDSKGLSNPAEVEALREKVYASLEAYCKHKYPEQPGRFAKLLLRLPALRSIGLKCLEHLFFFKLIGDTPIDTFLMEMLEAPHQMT
Sequence of Androgen receptor (Homo sapiens) (P10275 whole entry, looked up): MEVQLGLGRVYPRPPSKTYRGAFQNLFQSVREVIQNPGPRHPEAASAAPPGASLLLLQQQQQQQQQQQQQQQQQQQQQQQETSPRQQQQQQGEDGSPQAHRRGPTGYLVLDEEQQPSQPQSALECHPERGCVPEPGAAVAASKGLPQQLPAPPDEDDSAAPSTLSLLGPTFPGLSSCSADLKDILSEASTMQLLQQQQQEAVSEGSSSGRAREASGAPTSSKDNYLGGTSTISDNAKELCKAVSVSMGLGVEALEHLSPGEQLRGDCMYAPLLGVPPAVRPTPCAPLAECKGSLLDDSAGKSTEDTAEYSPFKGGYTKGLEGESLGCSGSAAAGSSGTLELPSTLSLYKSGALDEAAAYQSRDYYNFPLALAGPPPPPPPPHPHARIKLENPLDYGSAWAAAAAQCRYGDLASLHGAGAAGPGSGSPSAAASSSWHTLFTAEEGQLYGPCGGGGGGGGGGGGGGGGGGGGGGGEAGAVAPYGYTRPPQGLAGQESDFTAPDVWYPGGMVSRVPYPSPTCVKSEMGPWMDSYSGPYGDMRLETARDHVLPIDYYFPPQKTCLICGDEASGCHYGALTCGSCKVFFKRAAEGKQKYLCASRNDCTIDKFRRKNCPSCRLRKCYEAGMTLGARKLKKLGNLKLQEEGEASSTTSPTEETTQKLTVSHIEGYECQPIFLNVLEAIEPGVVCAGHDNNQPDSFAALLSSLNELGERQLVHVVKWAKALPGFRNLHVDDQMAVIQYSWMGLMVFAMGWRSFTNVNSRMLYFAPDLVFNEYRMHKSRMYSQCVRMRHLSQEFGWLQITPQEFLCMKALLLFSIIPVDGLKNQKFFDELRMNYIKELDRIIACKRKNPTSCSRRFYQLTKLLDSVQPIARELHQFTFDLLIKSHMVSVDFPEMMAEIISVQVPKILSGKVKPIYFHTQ
Sequence of Estrogen receptor (Homo sapiens) (P03372 whole entry, looked up): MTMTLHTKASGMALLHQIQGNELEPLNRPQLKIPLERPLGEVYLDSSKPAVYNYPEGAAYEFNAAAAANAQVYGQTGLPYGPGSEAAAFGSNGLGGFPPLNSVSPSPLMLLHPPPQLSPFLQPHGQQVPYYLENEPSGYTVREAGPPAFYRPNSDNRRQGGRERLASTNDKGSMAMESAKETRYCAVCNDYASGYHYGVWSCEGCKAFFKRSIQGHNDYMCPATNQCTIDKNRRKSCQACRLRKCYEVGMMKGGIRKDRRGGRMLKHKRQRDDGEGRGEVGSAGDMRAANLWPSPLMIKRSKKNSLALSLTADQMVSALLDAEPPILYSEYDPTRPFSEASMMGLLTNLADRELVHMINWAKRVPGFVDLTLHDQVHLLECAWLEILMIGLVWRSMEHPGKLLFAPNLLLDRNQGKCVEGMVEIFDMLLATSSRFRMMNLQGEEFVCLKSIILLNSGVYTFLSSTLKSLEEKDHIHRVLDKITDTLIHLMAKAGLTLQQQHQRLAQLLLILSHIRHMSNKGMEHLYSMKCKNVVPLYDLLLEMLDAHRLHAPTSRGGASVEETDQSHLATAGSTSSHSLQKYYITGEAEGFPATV

Question: For `CC(C)CN(C[C@@H](O)[C@H](Cc1ccccc1)NC(=O)O[C@H]1CCOC1)S(=O)(=O)c1ccc(N)cc1`, which Potency [1] is on record?
Answer: inactive

Question: What about the Potency (CP215) of the same compound?
Answer: inactive

Question: With `CCCCCCCCOC(=O)c1cc(O)c(O)c(O)c1` as the compound, how does the Potency [2] read?
Answer: inactive

Question: With `O=C(Nc1ccccc1)c1ccccc1O` as the compound, how does the outcome [3] read?
Answer: inactive

Question: Which outcome [4] does the source give for `O=C(O)CCCCCCCCC(=O)O` here?
Answer: inactive

Question: For `C[Si](C)(C)O[Si](C)(C)O[Si](C)(C)C`, which max response [5] is on record?
Answer: -6.04% (inactive)

Question: With `CCC(C)n1ncn(-c2ccc(N3CCN(c4ccc(OCC5COC(Cn6cncn6)(c6ccc(Cl)cc6Cl)O5)cc4)CC3)cc2)c1=O` (stereo not given) as the compound, how does the outcome [6] read?
Answer: inactive

Question: What about the outcome [7] of the same compound?
Answer: inactive

Question: And the outcome [8]?
Answer: inactive

Question: And the Potency (CP211)?
Answer: inactive

Question: And the Potency (CP268)?
Answer: inactive

Question: And the Potency (CP291)?
Answer: inactive

Question: What about the Potency (CP305) of the same compound?
Answer: inactive

Question: And the Potency (CP325)?
Answer: inactive

Question: And the Potency (DIV14)?
Answer: inactive

Question: And the Potency (P93_24)?
Answer: inactive

Question: With `CCCCCCCCCCCCCCCCn1cc[n+](Cc2ccccc2)c1C` as the compound, how does the parasite growth, % of DMSO control [9] read?
Answer: 5.58%

Question: And the parasite growth remaining, % of DMSO control (lower = more inhibition) [10]?
Answer: 6.21%

Question: And the parasite growth, % of control (lower = inhibition) [11]?
Answer: 8.98%

Question: And the growth, % of control [12]?
Answer: 5.99%

— PubChem BioAssay (NCATS)
